Data taken from PubChem BioAssay (NCATS).
“And” between values parts separate entries of the source, which are not always exact repeats. Equal values may be shown once. Records with an inconclusive call do not appear. Where a call stands in place of a potency, no number is given. The source holds several records for some structures; these can differ, active in one and inactive in another. The source made the active and inactive calls. Calls come from the whole dose curve; as a rule, active = well fitted curve in the direction sought with a large enough effect; inconclusive = small, poorly fitted or top-dose-only effect, or another doubt; inactive = no such curve, though single readings can be large; an effect the other way counts as inactive or inconclusive. Where a SMILES comes first, the peptide text is derived from it. [ ]: non-standard residue; d: D form. PhLac = O=C(O)[CH](O)Cc1ccccc1; NMeV = CN[CH](C(=O)O)C(C)C

Assays:
[1] = Primary qHTS for inhibitors of nuclear receptor binding SET domain protein 2 (NSD2) in an isogenic RCH-ACV NSD2 p.E1099K mutant (9B) (AID 1645876); details: RCH-ACV NSD2 E1099K (9B) viability, CellTiter-Glo, 72 h; series mostly up to 44.9 µM
[2] = Primary qHTS for inhibitors of nuclear receptor binding SET domain protein 2 (NSD2) in an RCH-ACV wild type WT cells (2C) (AID 1645877); details: RCH-ACV (leukaemia line) NSD2 WT (2C) viability, CellTiter-Glo, 72 h; series mostly up to 44.9 µM
Note: nearly all actives have a fitted effect of over 70% in size.
Potency is the fitted concentration of half-maximal effect.

## CC(=O)OCCC(C)CCC1C(C)(O)CCC2C(C)(C)CCCC21C (stereo not given)
[1]
  Potency: inactive
[2]
  Potency: inactive

## C/C1=C\C[C@H](O[C@@H]2O[C@H](CO)[C@@H](O)[C@H](O)[C@H]2O)/C(C)=C/[C@H]2OC(=O)[C@H](C)[C@@H]2CC1
[1]
  Potency: inactive
[2]
  Potency: inactive

## C=C1C(OC(C)=O)C(=O)C2C(C)(C)C(OC(C)=O)CCC2(C)C1CC(OC(C)=O)/C(C)=C/COC(C)=O (stereo not given)
[1]
  Potency: inactive
[2]
  Potency: inactive

## COC(=O)[C@H](CC1C=NC=N1)NCC12CC3CC(CC(C3)C1)C2 (stereo not given in full)
[1]
  Potency: inactive
[2]
  Potency: inactive

## CC(=O)c1c(O)cc2cccc3c2c1CC(C)(O)O3 (stereo not given)
[1]
  Potency: inactive
[2]
  Potency: inactive

## CC1(C)CCCC2(C)C3=C(C(=O)OC3O)C(O)CC12 (stereo not given)
[1]
  Potency: inactive
[2]
  Potency: inactive

## Nc1ccn([C@@H]2C(F)=C(CO)[C@@H](O)[C@H]2O)c(=O)n1
[1]
  Potency: 372 nM (active)
[2]
  Potency: 332 nM (active)

## N#Cc1ccnc(N2C(=O)CC[C@H]2C(=O)N(c2cncc(F)c2)[C@H](C(=O)NC2CC(F)(F)C2)c2ccccc2Cl)c1
[1]
  Potency: inactive
[2]
  Potency: inactive

## CO/N=C(/C(=O)N[C@@H]1C(=O)N2C(C(=O)O)=C(CSC(=O)c3ccco3)CS[C@H]12)c1csc(N)n1
[1]
  Potency: inactive
[2]
  Potency: inactive

## C=C1CC[C@H]2[C@@](C)(CCC(O)[C@@]2(C)CO)[C@@H]1C/C=C(/C(=O)O)C(O)CO (stereo not given in full)
[1]
  Potency: inactive
[2]
  Potency: inactive

## CC(=O)N1c2ccccc2C2(O)CC3C(=O)NC(CC(C)C)C(=O)N3C12 (stereo not given)
[1]
  Potency: inactive
[2]
  Potency: inactive

## CC(C)C(C(=O)N1CCCC1C(=O)O)N(C)C(=O)C(O)Cc1ccccc1 (stereo not given) (H-[PhLac]-[NMeV]-Pro-OH; configuration not given here)
[1]
  Potency: inactive
[2]
  Potency: inactive

## COC(=O)C1=CO[C@@H](O[C@@H]2O[C@H](CO[C@@H]3O[C@H](COC(=O)/C=C/c4ccc(O)cc4)[C@@H](O)[C@H](O)[C@H]3O)[C@@H](O)[C@H](O)[C@H]2O)[C@@H]2C(CO)=CC[C@H]12
[1]
  Potency: inactive
[2]
  Potency: inactive

## C=C1CCC2C(C)(C)CC(=O)CC2(C)C1CCC(C)CCOC(C)=O (stereo not given)
[1]
  Potency: inactive
[2]
  Potency: inactive

## COc1cccc(-c2ccc([C@@H](Oc3cc(-c4ccc(C[C@H](N)C(=O)O)cc4)nc(N)n3)C(F)(F)F)cc2)c1
[1]
  Potency: inactive
[2]
  Potency: inactive

## CC1=C2[C@@H]([C@H](C)CC[C@H]2/C=C(\C)C(=O)O)[C@H](O)C1
[1]
  Potency: inactive
[2]
  Potency: inactive

## O=C(NN1CCCCC1)c1nn(-c2ccc(Cl)cc2Cl)c(-c2ccc(C#Cc3ccc(C(F)(F)F)cc3)s2)c1CNS(=O)(=O)N1CCCC1
[1]
  Potency: inactive
[2]
  Potency: inactive

## COc1ccc(C(=O)O[C@H]2CC(C)=CC[C@@]3(C)[C@@H](OC(C)=O)C[C@@](O)(C(C)C)[C@H]23)cc1
[1]
  Potency: inactive
[2]
  Potency: inactive

## CC1(C)C(=O)N2c3ccccc3[C@]3(CC(n4cnc5ccccc5c4=O)C(=O)O3)[C@H]2N1O (stereo not given in full)
[1]
  Potency: inactive
[2]
  Potency: inactive

## CC(=O)OCC(=O)O[C@@H]1[C@H]2[C@@H](OC(=O)c3ccccc3)[C@@H](C)C[C@]2(O)[C@H](OC(C)=O)C2(C)[C@H]3CC(C)(C)C(=O)[C@@H]3CC1(OC(C)=O)[C@@H]2OC(C)=O (stereo not given in full)
[1]
  Potency: inactive
[2]
  Potency: inactive

## CC1=C(C)C(=O)OC(C(C)(O)C2CCC3C4CC=C5CC(OC6OC(COC7OC(CO)C(O)C(O)C7O)C(O)C(O)C6O)CC(O)C5(C)C4CCC32C)C1 (stereo not given)
[1]
  Potency: inactive
[2]
  Potency: inactive

## COC1=CC(=O)O[C@@H](CCc2ccccc2)[C@@H]1O
[1]
  Potency: inactive
[2]
  Potency: inactive

## C=C1CC2C3(C)C(OC(C)=O)CC(=O)OC(C)(C)C3C(O)C(OC(C)=O)C2(C)C2C(=O)OC(C)C(=O)C12C (stereo not given)
[1]
  Potency: inactive
[2]
  Potency: inactive

## CC(CCC1(O)OC2CC3C4CCC5CC(O[C@@H]6O[C@H](CO)[C@@H](O)[C@H](O)[C@H]6O[C@@H]6OC[C@@H](O)[C@H](O)[C@H]6O)C(O)CC5(C)C4CCC3(C)C2C1C)CO[C@@H]1O[C@H](CO)[C@@H](O)[C@H](O)[C@H]1O (stereo not given in full)
[1]
  outcome: inactive [at 9.23 µM]
[2]
  outcome: inactive [at 9.23 µM]

## CC(C)CC(=O)O[C@@H]1OC=C(CO[C@@H]2O[C@H](CO[C@@H]3O[C@H](CO)[C@@H](O)[C@H](O)[C@H]3O)[C@@H](O)[C@H](O)[C@H]2O)[C@H]2C[C@H](O)[C@@H](CO)[C@@H]12
[1]
  Potency: inactive
[2]
  Potency: inactive

## Cc1c(-c2ccnn2C)cc(C(=O)NCc2ccc(S(C)(=O)=O)cn2)c(=O)n1-c1cccc(C(F)(F)F)c1
[1]
  Potency: inactive
[2]
  Potency: inactive

## CC/C=C/CC1=C(CCCCCCCC(=O)O)CCC1=O
[1]
  Potency: inactive
[2]
  Potency: inactive

## O=c1c2ccccc2nc2n1CCC2O (stereo not given)
[1]
  Potency: inactive
[2]
  Potency: inactive

## O=C(/C=C/c1ccc(O)cc1)O[C@H]1[C@@H]2C=CO[C@@H](O[C@@H]3O[C@H](CO)[C@@H](O)[C@H](O)[C@H]3O)[C@@H]2[C@@]2(CO)O[C@@H]12
[1]
  Potency: inactive
[2]
  Potency: inactive

## CCOC(=O)c1ccnc(CNCC(=O)N(CC)CCN(C)C)c1
[1]
  Potency: inactive
[2]
  Potency: inactive

## C/C=C(\C)C(=O)OC[C@H]1O[C@H](O[C@H]2O[C@H](CO)[C@@H](OC(=O)/C(C)=C/C)[C@H](O)[C@H]2O[C@@H]2O[C@H](CO)[C@@H](O)[C@H](O)[C@H]2O)[C@H](O[C@@H]2O[C@H](CO)[C@@H](O)[C@H](O)[C@H]2O)[C@@H](O)[C@@H]1O
[1]
  outcome: inactive [at 9.23 µM]
[2]
  outcome: inactive [at 9.23 µM]

## CC[C@H](C)/C=C(C)/C=C/C(=O)Cc1cc(O)c(C)c(O)c1C=O
[1]
  Potency: inactive
[2]
  Potency: inactive

## CC(=O)OC1C(O)C(C)=C(CCC(C)CC(=O)O)C2(C)CCCC(C)(C)C12 (stereo not given)
[1]
  Potency: inactive
[2]
  Potency: inactive

## COc1c(C)c(C(=O)c2ccc(N)c(C(=O)O)c2)n2ccccc12
[1]
  Potency: inactive
[2]
  Potency: inactive

## CC(C)CC(=O)OC[C@H]1O[C@@](COC(=O)CC(C)C)(O[C@H]2O[C@H](CO)[C@@H](O)[C@H](O)[C@H]2OC(=O)CC(C)C)[C@@H](OC(=O)CC(C)C)[C@@H]1O
[1]
  Potency: inactive
[2]
  Potency: inactive

## C[C@@H]1O[C@@H](O[C@H]2[C@H](OC(=O)[C@]34CCC(C)(C)C[C@H]3C3=CCC5[C@@]6(C)C[C@H](O)[C@H](O[C@@H]7O[C@H](CO)[C@@H](O[C@@H]8O[C@H](CO)[C@@H](O)[C@H](O)[C@H]8O)[C@H](O)[C@H]7O)[C@@](C)(CO)C6[C@H](O)C[C@@]5(C)[C@]3(C)C[C@H]4O)OC[C@H](O)[C@@H]2O)[C@H](O)[C@H](O)[C@H]1O[C@@H]1OC[C@@H](O)[C@H](O[C@@H]2OC[C@](O)(CO)[C@H]2O)[C@H]1O (stereo not given in full)
[1]
  activity change, negative = viability loss: -3.67% [at 9.23 µM] (inactive)
[2]
  activity change, negative = cell killing: 2.2% [at 9.23 µM] (inactive)

## COc1ccc(C(OC2OC(CO)C(O)C(O)C2O)C(C)O)cc1 (stereo not given)
[1]
  Potency: inactive
[2]
  Potency: inactive

## CC1(C)C(=O)C(C)(C)c2cc(C(=O)Nc3ccc(C(=O)O)cc3)ccc21
[1]
  Potency: inactive
[2]
  Potency: inactive

## CC1=CC(=O)OC(C)(CC(C)(O)C(=O)O)C1 (stereo not given)
[1]
  Potency: inactive
[2]
  Potency: inactive

## C/C=C(\C)C(=O)O[C@@H](C)[C@H]1CC[C@]2(O)C3CCC4C[C@@H](OC5CC(OC)C(OC6CC(OC)C(OC7CC(OC)C(OC8OC(C)C(OC9OC(CO)C(O)C(O)C9O)C(OC)C8O)C(C)O7)C(C)O6)C(C)O5)CC[C@]4(C)C3[C@H](O)[C@@H](O)[C@]12C (stereo not given in full)
[1]
  activity change, negative = viability loss: -6.35% [at 9.23 µM] (inactive)
[2]
  activity change, negative = cell killing: -1.09% [at 9.23 µM] (inactive)

## O=C1N(CC2CCCCN2)CCN1c1ccccc1 (stereo not given)
[1]
  Potency: inactive
[2]
  Potency: inactive

## CC(=O)N[C@H](Cc1ccc(O)cc1)C(=O)N[C@H](CCCN=C(N)N)C(=O)N[C@H](Cc1ccccc1)C(N)=O (Ac-[dY]-[dR]-[dF]-NH2)
[1]
  Potency: inactive
[2]
  Potency: inactive

## COc1ncc(-c2ccc3c(Nc4cc(Oc5cc(F)cc(F)c5)cc(C(=O)O)c4)c(S(=O)(=O)NC4CC4)cnc3c2)c(OC)n1
[1]
  Potency: inactive
[2]
  Potency: inactive

## CC(/C=C/C1(O)C(C)(C)CC(O)CC1(C)O)OC1OC(CO)C(O)C(O)C1O (stereo not given)
[1]
  Potency: inactive
[2]
  Potency: inactive

## COc1cc(C[C@H]2COC(=O)[C@@H]2Cc2ccc(O)c(OC)c2)ccc1O
[1]
  Potency: inactive
[2]
  Potency: inactive

## C=CC1(C)CC2=CCC3C(C)(C(=O)O)CCCC3(C)C2CC1OC(C)=O (stereo not given)
[1]
  Potency: inactive
[2]
  Potency: inactive

## NC1CCC(N[C@@H]2C[C@H]2c2ccccc2)CC1 (stereo not given in full)
[1]
  Potency: inactive
[2]
  Potency: inactive and 26.3 µM (active)

## C=C1C(=O)OC2CC(C)=C(C(C)CCCO[C@@H]3O[C@H](CO)[C@@H](O)[C@H](O)[C@H]3O)C(O)C12 (stereo not given in full)
[1]
  Potency: inactive
[2]
  Potency: inactive

## C[C@@H]1C[C@H]2[C@@H]3CCC4=CC(=O)C=C[C@]4(C)[C@@]3(F)[C@@H](O)C[C@]2(C)[C@@]1(O)C(=O)COP(=O)(O)O
[1]
  Potency: inactive
[2]
  Potency: 91.6 nM (active)

## C=CC(C)(O)CC/C=C(\C)C(=O)OC1CC2(C(=O)O)CCC3(C)C(=CCC4C5(C)CCC(OC6OC(COC7OCC(O)C(O)C7O)C(O)C(OC7OCC(O)C(O)C7O)C6OC6OC(CO)C(O)C(O)C6OC6OCC(O)C(O)C6O)C(C)(C)C5CCC43C)C2CC1(C)C (stereo not given)
[1]
  activity change, negative = viability loss: -9.57% [at 9.23 µM] (inactive)
[2]
  activity change, negative = cell killing: -5.78% [at 9.23 µM] (inactive)

## CC12CC34C=CC(=O)C(C)(CCC(=O)O)C3C(CC1C4)O2 (stereo not given)
[1]
  Potency: inactive
[2]
  Potency: inactive

## COC(=O)C1=CO[C@@H](O[C@@H]2O[C@H](CO)[C@@H](O)[C@H](O)[C@H]2O)[C@@H]2[C@@H](C)[C@@H](O)C[C@H]12
[1]
  Potency: inactive
[2]
  Potency: inactive

## CC1(O)CCC2C(C(=O)O)=COC(OC3OC(CO)C(O)C(O)C3OC(=O)/C=C/c3ccc(O)cc3)C21 (stereo not given)
[1]
  Potency: inactive
[2]
  Potency: inactive

## O=C(O)C[C@H]1CCC(=O)[C@@H]1C/C=C\CCOC1OC(CO)C(O)C(O)C1O (stereo not given in full)
[1]
  Potency: inactive
[2]
  Potency: inactive

## CCNC(=O)[C@@H]1CCCN1C(=O)[C@H](CCCN=C(N)N)NC(=O)[C@H](CC(C)C)NC(=O)[C@@H](C)NC(=O)[C@H](Cc1ccc(O)cc1)NC(=O)[C@H](CO)NC(=O)[C@H](Cc1c[nH]c2ccccc12)NC(=O)[C@H](Cc1cnc[nH]1)NC(=O)[C@@H]1CCC(=O)N1
[1]
  Potency: inactive
[2]
  Potency: inactive
